Records with an inconclusive call do not appear. A number with no mark means an inactive call. Calls of active or inactive are those of the source. Calls come from the whole dose curve; as a rule, active = well fitted cell-killing curve with a large enough effect; inconclusive = small, poorly fitted or top-dose-only effect; inactive = flat fitted curve, though single readings scatter.

In general, viability refers to a read-out of living cells in per cent, often relative to untreated cells.
Note: nearly all actives have a fitted effect of over 35% in size.
Potency is the fitted concentration of half-maximal effect.

A short description of the first assay: Quantitative highthroughput screen to assess conditional lethalithy of P12 Ichikawa cells grown in RPMI1640 with dialyzed fetal bovine serum (RPMI+ds) (AID 1963880).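 For viability: 100% = DMSO wells and 0% = empty wells on each plate.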 The conditions noted are these: ATP luminescence, 48 h; Potency: P12-Ichikawa viability; series mostly up to 45.8 µM; viability: at the top concentration. The method, boiled down:
(§1)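 Each medium arm—HPLM with 10% dialyzed FBS, or RPMI1640 with 5 mM glucose and 10% untreated or dialyzed FBS—was screened against an 11-point, 3-fold compound titration for 48 h at 37 °C, with CellTiter-Glo luminescence as endpoint.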
On to `CS(=O)(=O)CCNCc1ccc(-c2ccc3ncnc(Nc4ccc(OCc5cccc(F)c5)c(Cl)c4)c3c2)o1`, for which the Potency was 18.7 µM (active). Consider `CC(=O)OCCN1C(=O)c2c(C)nc3ccc(S(=O)(=O)N4CCOCC4)cc3c2C1=O`, for which the Potency was 3.32 µM (active).

`CC(C)(S)[C@@H](N)C(=O)O`: the “viability” value was 86.9%. Same read-out and setting: the value for `CC1(C)[C@H](C(=O)O)N2C(=O)C[C@H]2S1(=O)=O` was 111%. For the compound `CCOc1cc(N2CCC(O)CC2)ccc1Nc1ncc2c(n1)N(C)c1ccccc1C(=O)N2C`, the Potency is 3.32 µM (active).

With `c1cncc(CN2CCC(n3ncc4c(N5CCOCC5)nc(-c5ccc6[nH]ccc6c5)nc43)CC2)c1`, the Potency was 13.2 µM (active). On the same count and under the same terms, the same measure for `NCC(=O)Nc1ccc(-n2nc(C(F)(F)F)cc2-c2ccc3c(ccc4ccccc43)c2)cc1`: 2.96 µM (active); for `CN(C)c1ccc(C(=O)NCCCCCCC(=O)NO)cc1`: 1.18 µM (active). For `CCCCCNC(=O)N1CCC(CN(Cc2ccc(Cl)cc2)Cc2ccc([N+](=O)[O-])s2)C1` (stereo unspecified), the “viability” value is 76.7%. Consider `CN1CCN(c2ncc(-c3cc(Cl)cc(Cl)c3Cl)c(N)n2)CC1`, for which the Potency was 3.72 µM (active).

For `Cc1cc(C(=O)N2CCN(c3cccc(Cl)c3)CC2)n(-c2ccccc2)n1`, the Potency is 2.96 µM (active). Regarding `COc1cc2ncnc(Nc3ccc(F)c(Cl)c3)c2cc1OCCCN1CCOCC1`, the “viability” value is 90.4% [at 92.2 µM]. Regarding `Cc1cn(-c2cc(NC(=O)c3ccc(C)c(Nc4nccc(-c5cccnc5)n4)c3)cc(C(F)(F)F)c2)cn1`, the Potency was 1.05 µM (active).

A short description of the next assay: Quantitative highthroughput screen to assess conditional lethalithy of P12 Ichikawa cells grown in RPMI1640 with untreated serum (RPMI+s) (AID 1963881).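 For viability: 100% = DMSO wells and 0% = empty wells without cells.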 The conditions noted are these: ATP luminescence, 48 h; Potency: viability; series mostly up to 45.8 µM; viability: at the top concentration. The method, boiled down:
as §1
Consider `CS(=O)(=O)CCNCc1ccc(-c2ccc3ncnc(Nc4ccc(OCc5cccc(F)c5)c(Cl)c4)c3c2)o1`, for which the Potency was 18.7 µM (active). `Cc1ccc(C(=O)N(CCCN)[C@@H](c2oc3cc(Cl)ccc3c(=O)c2Cc2ccccc2)C(C)C)cc1`: the “viability” value is 6.03%. Still for that read-out and setting: the same measure for `CC(C)(S)[C@@H](N)C(=O)O`: 86.8%; for `COc1cc(C(C)C)c2c(c1)S(=O)(=O)N(COc1cc(=O)n3cccc(OCCN4CCCCC4)c3n1)C2=O`: 90.4%; for `CN1CCC(=C2c3ccccc3CCc3sccc32)CC1`: 77.6%. With `CCOc1ccc(Nc2nc(-c3c(C)nc4ccccn34)cs2)cc1`, the Potency is 0.059 µM (active). As to `c1cncc(CN2CCC(n3ncc4c(N5CCOCC5)nc(-c5ccc6[nH]ccc6c5)nc43)CC2)c1`, the Potency is 13.2 µM (active). Take `CN(C)c1ccc(C(=O)NCCCCCCC(=O)NO)cc1`: the Potency was 1.48 µM (active). As for `CCc1nc(N)nc(N)c1-c1ccc(Cl)cc1`, the Potency is 10.5 µM (active). With `N#Cc1c(NC(=O)c2cccc3ccccc23)sc2c1CCCC2`, the Potency was 0.662 µM (active).

For the compound `Cc1cc(C(=O)N2CCN(c3cccc(Cl)c3)CC2)n(-c2ccccc2)n1`, the Potency is 3.32 µM (active). Take `COc1cc2ncnc(Nc3ccc(F)c(Cl)c3)c2cc1OCCCN1CCOCC1`: the “viability” value is 94.9% [at 92.2 µM]. Regarding `Cc1cn(-c2cc(NC(=O)c3ccc(C)c(Nc4nccc(-c5cccnc5)n4)c3)cc(C(F)(F)F)c2)cn1`, the Potency is 1.32 µM (active).

These data come from PubChem BioAssay (NCATS).
